# Compound activity (PubChem BioAssay)
# In the library only some 2.4% were active in any assay of this set; here they are far more common.
# D2 ag-1: HTS Assay for Allosteric Agonists of the Human D2 Dopamine Receptor: Primary Screen for Agonists; 340,000 compounds, 0.53% hits; HEK293 T-REx D2 cells, calcium flux agonist mode; activation, % at 2 µM;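 active = activation over 3 SD above normal in the single-dose calcium agonist read, cut at about 30% in these data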; note: 0% is about no effect
# Target sequence (P14416 whole entry, looked up): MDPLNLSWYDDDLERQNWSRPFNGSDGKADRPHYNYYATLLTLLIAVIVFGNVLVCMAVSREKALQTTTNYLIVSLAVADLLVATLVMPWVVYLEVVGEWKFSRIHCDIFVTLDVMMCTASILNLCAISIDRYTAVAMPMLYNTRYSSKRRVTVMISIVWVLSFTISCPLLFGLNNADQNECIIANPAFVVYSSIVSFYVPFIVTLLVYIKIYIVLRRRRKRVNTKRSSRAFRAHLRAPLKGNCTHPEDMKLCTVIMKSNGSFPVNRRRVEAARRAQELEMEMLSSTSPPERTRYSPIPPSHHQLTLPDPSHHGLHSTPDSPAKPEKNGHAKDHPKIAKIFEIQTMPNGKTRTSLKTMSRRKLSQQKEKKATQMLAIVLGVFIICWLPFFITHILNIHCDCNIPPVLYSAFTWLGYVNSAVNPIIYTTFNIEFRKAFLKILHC
#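 Calcium-flux readout, 1 cycle/sec over 180 s following compound pin transfer, in inducible HEK293 Trex D2 cells (force-coupled); dopamine controls included. Positive calcium responses during this window marked compounds as potential agonists.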
# D2 PAM-1: Beta-Arrestin HTS for Positive Allosteric Modulators of the Human D2 Dopamine Receptor: Potentiators | 360,000 compounds, 0.23% hits | AID 624464, 2012 | potentiation, % (concentration not given with the values) | DiscoveRx D2 beta-arrestin cells, luminescence, 90 min; 100% = 57 uM dopamine signal; in the data active = potentiation above about 50%; inconclusive = mostly about 30% to 49%
#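 D2 cells co-treated with compound plus 50 nM dopamine (EC20) for 90 min at 37 deg C to detect potentiation. Beta-arrestin recruitment was read as enzyme-fragment luminescence after 1 h at ambient temperature. Full response was set by 57 uM dopamine.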
# D2 ag-2: Beta-Arrestin HTS for Positive Allosteric Modulators of the Human D2 Dopamine Receptor: Agonists | D(2) dopamine receptor (Homo sapiens), P14416 | DiscoveRx PathHunter D2 beta-arrestin, luminescence, 90 min; 100% = 57 uM dopamine signal | activation, % (test concentration not listed) | 360,000 compounds, 0.084% hits | AID 624465, 2012; in the data active = activation above about 40%; inconclusive = between about 15% and that limit
#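 Agonist mode: compounds alone added to overnight-plated D2 PathHunter cells for 90 min at 37 C, with 57 uM final dopamine (EC100) defining full response. Beta-arrestin recruitment detected by chemiluminescent reagent, read after 1 h at ambient temperature.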
# D2 antagonist: HTS Assay for Allosteric Antagonists of the Human D2 Dopamine Receptor: Primary Screen for Antagonists; D(2) dopamine receptor (Homo sapiens), P14416; HEK293 TREx D2 cells, calcium flux, dopamine EC80; inhibition, % at 10 µM; 340,000 compounds, 2% hits; in the data active = inhibition above about 30%; inactive = below that, where a call was filed; note: 0% is about no effect
#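 Calcium mobilization kinetics were recorded at 1 s intervals in tetracycline-induced HEK293 T-REx D2 cells, first for 180 s after compound addition and then 180 s after EC80 dopamine.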
# D2 PAM-2: HTS Assay for Positive Allosteric Modulators of the Human D2 Dopamine Receptor: Primary Screen for Potentiators; potentiation, % at 10 µM; 340,000 compounds, 0.34% hits; HEK293 T-REx D2, calcium flux, EC20 dopamine potentiation; D(2) dopamine receptor (Homo sapiens), P14416;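 active = potentiation over 3 SD above the plate norm, cut at about 30% in these data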; note: 0% is about no effect
#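 Potentiation of an EC20 dopamine calcium response is measured in a force-coupled, tetracycline-inducible Hek293 Trex D2 line. Compound-only kinetic reads over 180 s flag agonists before dopamine addition.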
# An asterisk follows results filed as active; ? = inconclusive; · = not tested or not shown.
SMILES,D2 ag-1,D2 PAM-1,D2 ag-2,D2 antagonist,D2 PAM-2
COc1ccc(-c2[nH]ncc2CN2CCN(Cc3cccs3)CC2)cc1F,1,-15,0,-15,-21
C=CCN=C1S/C(=C\c2ccc(Cl)cc2)C(=O)N1CC=C,1,-3,1,80*,-4
Cc1c(C(=O)N2CCN(S(=O)(=O)c3ccccc3)CC2)oc2ccccc12,0,3,-5,34*,-8
c1ccc(Cn2c[n+](Cc3ccccc3)cn2)cc1,1,-5,-3,43*,-6
COc1ccc(Cc2nn3c(Cn4nnc5ccccc54)nnc3s2)cc1,-1,-4,-2,39*,1
CCc1ccc(N=c2c([N+](=O)[O-])nn(-c3ccc4c(c3)OCCO4)n2O)cc1,-1,?,11,18,2
COC(=O)c1c(NC(=O)c2ccco2)sc(C(=O)N(C)C)c1C,1,-12,-3,-21,77*
O=C(CCCC(=O)OCC(=O)c1ccc(Cl)cc1Cl)Nc1cc(C(F)(F)F)ccc1Cl,1,-40,-11,19,-11
O=C(c1ccc2c(c1)OCO2)N1CCC2(CC1)Oc1ccc(Cl)cc1C(=O)C21CC(c2ccccc2)=NO1 (centres undefined),1,-11,-2,42*,7
Cc1cc(-c2nnc(SCC(=O)N3C(C)CCCC3C)o2)no1 (centres undefined),-1,0,-1,-4,6
O=C(Nc1cccc(F)c1)c1ccc2c(c1)N(Cc1ccccc1)C(=O)c1ccccc1S2(=O)=O,1,·,·,·,2
NC(=O)C1CCN(CC(=O)c2c[nH]c3ccc(F)cc23)CC1,-1,-12,1,-6,-3
CN(C)CC/C=C1\c2cc(F)ccc2CSc2ccccc21,0,-52,-4,37*,-25
O=C(NCc1ccc(Cl)cc1)C(=O)Nc1cccc(Br)c1,0,·,·,·,-18
C=CCOC(=O)C1=C(C)OC(N)=C(C#N)C1c1c(C)nn(-c2ccccc2)c1Cl (centres undefined),0,-14,0,44*,-10
Cc1ccc(CN2C3CCCC2CC(NC(=O)c2ccc(C)cc2)C3)cc1 (centres undefined),-2,-20,3,74*,-26
CCOC(=O)C1=C(C)N(CCCCCC(=O)O)C(=O)NC1c1cccc([N+](=O)[O-])c1 (centres undefined),0,-25,0,2,6
O=c1cc(-c2ccccc2Cl)oc2ccc([N+](=O)[O-])c(O)c12,-1,-11,0,-21,-8
COc1ccc(Cl)cc1NC(=O)CNC(c1ccccc1)c1ccccc1,1,-5,-2,-6,-2
Cc1cc(C)n(CC(=O)O)n1,0,5,-4,-21,12
CCc1ccc(CCC(=O)Nc2ccc(Cl)cc2)o1,-1,-5,1,42*,-12
Cc1ccc(N2CC(NC(=O)C3CCCC3)CC2=O)cc1C (centres undefined),·,·,·,·,14
CCOC(=O)C1(CC2CC2)CCN(Cc2cn(C)c3ccccc23)CC1,-1,-11,-2,30*,-13
Cn1c2ccccc2c2c(C(=O)NCCCN3CCCC3=O)cn(C3CCCCC3)c(=O)c21,1,-38,-4,10,32*
CNC(=O)Cn1nc(-c2ccc(C)c(S(=O)(=O)N(C)C)c2)c2ccccc2c1=O,-1,-7,-2,-6,38*
SMILES,D2 ag-1,D2 PAM-1,D2 ag-2,D2 antagonist,D2 PAM-2
COc1ccc(C(=O)c2c[nH]cc2-c2ccccc2)cc1,-2,-7,-1,40*,5
COc1cccc(OC)c1C(=O)OCC(=O)N1CCC(Cc2ccccc2)CC1,·,-3,0,·,·
CC(Sc1nnc(-c2ccccc2F)n1C1CC1)C(=O)NC(N)=O (centres undefined),0,-12,-3,45*,-3
CCc1ccc(-c2cc(C)no2)cc1S(=O)(=O)Nc1ccc(Cl)cc1,0,·,·,·,1
CCOc1ccc(OCC(=O)NCCS(=O)(=O)N2CCN(c3ccccc3F)CC2)cc1,-1,·,·,·,9
CCCCOc1ccc(C(=O)N2CCN(CCc3ccncc3)CC2)cc1,-1,·,·,·,-1
Cc1cccc(OCc2nnc(SCC(=O)N3CCCC3)o2)c1,-1,-3,10,11,6
CCOC(=O)Cn1nc(Cc2ccccc2)c2ccccc2c1=O,0,-7,-6,13,43*
CCc1ccc2[nH]c(=O)c(C(c3nnnn3Cc3ccccc3)N3CCOCC3)cc2c1 (centres undefined),0,1,1,36*,-6
COc1ccc([N+](=O)[O-])cc1NC(=O)c1csc(C)c1,0,9,1,-7,7
O=C(O)CC/C(=N\Nc1ccc(S(=O)(=O)N2CCOCC2)cc1[N+](=O)[O-])c1cccs1,-1,-8,-5,30*,-2
CCOc1ccc(NC(=O)Cc2csc(COc3cccc(C)c3)n2)cc1,-1,·,·,·,-3
Nc1nc(Nc2ccccc2)sc1C(=O)c1ccccc1,12,-7,0,-8,5
COc1ccc(NC(=O)CSc2nc3c(c(=O)n2-c2ccc(F)cc2)SCC3)c(OC)c1,0,-20,-4,38*,3
COc1cc(OC)cc(N2C(=O)N(Cc3ccc(C(C)(C)C)cc3)c3ccccc3S2(=O)=O)c1,-1,·,·,·,6
Cc1cccc(Cc2c(C)nc3nc(SCC(=O)NCc4ccccc4)nn3c2C)c1,0,·,·,·,-3
CC1CCc2c(sc(NC(=S)NC(=O)c3ccccc3)c2C#N)C1 (centres undefined),-1,-1,-2,37*,7
Cc1ccc(CNC(=O)C(C)n2c(=O)cc(-c3ccccc3)c3c(C)nn(C)c32)cc1 (centres undefined),-1,·,·,·,19
CN(C)c1ccc(/C=C/C(=O)c2cccc(Br)c2)cc1,113*,-6,2,2,-3
COc1ccc2cc3cc(C(=O)N4CCN(c5ccccc5F)CC4)oc3nc2c1,0,·,·,·,0
Cc1c(C(=O)N(C)C)sc2c1c(=O)n(-c1ccccc1C(F)(F)F)c(=O)n2Cc1ccccc1C#N,0,·,·,·,4
Cc1ccc(-c2nn(Cc3ccccc3)cc2C(=O)NCC2CCCO2)cc1 (centres undefined),-2,-12,-3,4,9
COc1ccc(CCNCC(=O)Nc2ccc(C)c(S(=O)(=O)N(C)C)c2)cc1,2,-17,-1,33*,-5
Cc1nc2sc(C(c3ccccc3)N3CCN(C)CC3)c(O)n2n1 (centres undefined),-1,-5,0,47*,0
CCOC(=O)c1cc(-c2ccccc2)n(CCC(=O)NC2CCCCC2)c1C,0,·,·,·,9
